PubChem BioAssay (NCI)
Compounds without any hit were thinned out: in the full panel of roughly 83,000, 20% have a hit.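 Negative percent growth values reflect cell death: -40 means 40% of the cells present at the start died, and -100 means all died.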 Unmarked numbers belong to inactive results. Activity calls are given as the source filed them. The calls were made as follows: active = growth percent below 10; inactive = the rest.

What follows are compounds tested on HL-60(TB) leukemia (assay: NCI-60 one-dose screen, 48 h (100 = growth as untreated, 0 = no growth, -100 = all killed)). Settings: 10 µM unless noted.
With `COc1ccc(/C=C2\COc3ccc(O)c(O)c3C2=O)c(OC)c1` the growth was -13.2% (active). Work on `COc1cccc2c1C(=O)c1c(O)c3c(c(O)c1C2=O)C[C@](O)(C(=O)CO)C[C@H]3O[C@@H]1C[C@@H](NC(=O)CCCCCN(C)C2(c3ccc(F)cc3)CC3CCC2C3)[C@H](O)[C@@H](C)O1` (stereo partly drawn) yielded a growth of 84.9%. Compound `C/C(=C\c1ccc(OCC(=O)O)c(Cl)c1Cl)[N+](=O)[O-]` has a growth of 79.8%.
